Results published in PubChem BioAssay (NCATS).
Inconclusive results are not listed. Activity calls are given as the source filed them. Calls follow the shape of the dose curve; as a rule, active = well fitted cell-killing curve with a large enough effect; inconclusive = small, poorly fitted or top-dose-only effect, or effect the other way; inactive = no such curve, though single readings can be large or run the other way.

Assay: qHTS of pediatric cancer cell lines to identify multiple opportunities for drug repurposing: Confirmatory screen for MG 63 (6-TG R) cells (AID 1347119); also: nearly all actives have a fitted effect of over 55% in size
Conditions: MG-63 (6-TG resistant) osteosarcoma viability; series mostly up to 45.9 µM
Text: Drug repurposing or repositioning has been offered as a strategy for drug development in oncology programs. This approach has special potential for childhood cancers and other rare or orphan diseases, where the expected return on new drug development has been a disincentive to pharmaceuticals.
In this project we exploit the poly-pharmacology of drugs to discover new indications via phenotypic screening of a panel of 19 well-characterized cell lines derived from solid tumors seen in children and adolescents. The goal is to identify approved drugs with previously unrecognized anticancer properties that has the potential to reveal new mechanisms and biological processes involved in carcinogenesis or drug resistance. We employed a titration-based paradigm (quantitative high-throughput screening or qHTS), where all compounds were tested at multiple concentrations for their effect on cell viability. Concentration-response curves (CRCs) were derived directly from the primary screen, and both potency and efficacy values were used to identify compounds with robust bioactivity profiles. We screened the NIH Chemical Genomics Center (NCGC) Pharmaceutical Collection (NPC) and Mechanism Interrogation Plate (MIPE) small molecule collections of approved and investigational compounds against these cell lines; and measured metabolically active cells after 48 hours of compound treatment as a proxy for cell viability.
Assay Submitter: Nathalia J. Martinez, National Center for Advancing Translational Sciences, National Institutes of Health, Rockville, MD, USA; email: natalia.martinez@nih.gov
[1] Shen, M et al. Quantitative high-throughput phenotypic screening of pediatric cancer cell lines identifies multiple opportunities for drug repurposing. Oncotarget 2017 Dec 19;9(4):4758-4772. PMID 29435139.
The cells were obtained from University of North Carolina (UNC), Pediatric Preclinical Testing Program (PPT), and Coriell Institute (CI).
qHTS cell viability assay:
Cells were assayed in growth media at a density of 500-1,000 cells/well. Five microliters of cells were dispensed into 1,536-well, white, solid-bottom, TC-treated plates (Greiner Bio One) using a multidrop dispenser and incubated at 37 degrees C, 5% CO2, under a humidified atmosphere for 5 hours. Twenty-three nanoliters of compounds and controls (neutral control DMSO or positive control bortezomib at final concentration of 2.3 µM) were subsequently transferred by Kalypsys pintool. For primary screens, the MIPE collection was tested at 11-point dilutions (final concentrations range from 0.78 nM to 46 µM) and the NPC collection at 8-point dilutions (final concentrations range from 0.59 nM to 46 µM). Compounds tested in follow-up screens were assayed at 11-point dilutions. Cells were incubated for 48 hours, followed by addition of 3 µL of CellTiter-Glo (Promega). After a 15 min incubation at room temperature, samples were analyzed for luminescence intensity using a ViewLux High-throughput CCD imager equipped with clear filters.
Potency is read from the fitted curve at half-maximal effect.

| SMILES | Potency |
| --- | --- |
| Cc1cc(Nc2cc(N3CCN(C)CC3)nc(Sc3ccc(NC(=O)C4CC4)cc3)n2)n[nH]1 | 2.61 µM (active) |
| CCNC(=O)Nc1ccc2ncc(Nc3ccc(C)cc3)nc2n1 | inactive |
| CC[C@@H]1C(=O)N(C)c2cnc(Nc3ccc(C(=O)NC4CCN(C)CC4)cc3OC)nc2N1C1CCCC1 | 0.0928 µM (active) |
| CC1=C(CO)C(=O)O[C@@H]([C@@H](C)[C@H]2CC[C@H]3[C@@H]4C[C@H]5O[C@]56[C@@H](O)C=CC(=O)[C@]6(C)[C@@H]4CC[C@]23C)C1 | inactive |
| C=C1C(=CC=C2CCC[C@]3(C)[C@@H]([C@H](C)C=C[C@H](C)C(C)C)CC[C@@H]23)C[C@@H](O)C[C@@H]1O | 2.93 µM (active) |
| CC(C)[C@H](C(=O)Nc1ccc(C(=O)NO)cc1)c1ccccc1 | 0.657 µM (active) |
| CC1(C)CCC(c2ccc(Cl)cc2)=C(CN2CCN(c3ccc(C(=O)NS(=O)(=O)c4ccc(N[C@H](CCN5CCOCC5)CSc5ccccc5)c(S(=O)(=O)C(F)(F)F)c4)cc3)CC2)C1 | inactive |
| COc1cccc(Nc2c(C(N)=O)cnc3c(C)cc(S(=O)(=O)c4cccc(C(=O)N(C)C)c4)cc23)c1 | inactive |
| COc1cc(Nc2ncc(F)c(Nc3ccc4c(n3)N(COP(=O)(O)O)C(=O)C(C)(C)O4)n2)cc(OC)c1OC | 2.33 µM (active) |
| CC(C)(C)NC(=O)[C@H]1CN(Cc2cccnc2)CCN1C[C@@H](O)C[C@@H](Cc1ccccc1)C(=O)N[C@H]1c2ccccc2C[C@H]1O | 23.3 µM (active) |
| COc1ccc(-n2nc(C(N)=O)c3c2C(=O)N(c2ccc(N4CCCCC4=O)cc2)CC3)cc1 | inactive |
| CCCCc1nc2cc(C=CC(=O)NO)ccc2n1CCN(CC)CC | 1.31 µM (active) |
| O=C(Cc1ccc(-c2ccc(OCCN3CCOCC3)cc2)cn1)NCc1ccccc1 | 0.0827 µM (active) |
| Cc1c(NC(=O)OC[C@@H]2COCCN2)cn2ncnc(Nc3ccc4c(cnn4Cc4cccc(F)c4)c3)c12 | inactive |
| COc1c(OCCCN2CCOCC2)ccc2c3n(c(=NC(=O)c4cnc(N)nc4)nc12)CCN3 | 0.229 µM (active) |
| C=CC(=O)Nc1cccc(Oc2nc(Nc3ccc(N4CCN(C)CC4)cc3OC)ncc2Cl)c1 | 23.3 µM (active) |
| O=C(Nc1cc(C(F)(F)F)cc(C(F)(F)F)c1)c1cc(Cl)ccc1O | 0.928 µM (active) |
| CNC(=O)CN1CCC(Oc2cc3c(Nc4cccc(Cl)c4F)ncnc3cc2OC)CC1 | inactive |
| Nc1ncnc2c1c(-c1cnc3[nH]ccc3c1)nn2C1CCCC1 | 0.414 µM (active) |
| Cc1cnc(Nc2ccc(F)cc2Cl)nc1-c1c[nH]c(C(=O)N[C@H](CO)c2cccc(Cl)c2)c1 | inactive |

| SMILES | Potency |
| --- | --- |
| O=C(O)c1ccc2cc(-c3ccc(O)c(C45CC6CC(CC(C6)C4)C5)c3)ccc2c1 | 0.585 µM (active) |
| CC(C)(C)c1cc(C(C)(C)C)c(NC(=O)c2c[nH]c3ccccc3c2=O)cc1O | 20.8 µM (active) |
| COC(=O)Nc1ccc(-c2nc(N3CCOCC3)c3cnn(C4CCN(Cc5cccnc5)CC4)c3n2)cc1 | 1.85 µM (active) |
| CN(C)Cc1c(C(=O)NCCOc2ccc(C(=O)NO)cc2)oc2ccccc12 | 1.47 µM (active) |
| Cc1[nH]c2ccccc2c1CCNCc1ccc(C=CC(=O)NO)cc1 | 0.165 µM (active) |
| O=C(Nc1ncc(-c2cc(C(F)F)nn2-c2c(Cl)cccc2Cl)s1)C1CC1 | 0.329 µM (active) |
| CCn1nnc2c(N3CCOCC3)nc(-c3ccc(NC(=O)Nc4ccc(C(=O)N5CCN(C)CC5)cc4)cc3)nc21 | 0.293 µM (active) |
| CNC(=O)c1ccc(N2C(=S)N(c3cnc(C#N)c(C(F)(F)F)c3)C(=O)C23CCC3)cc1F | inactive |
| Nc1cc(C(F)(F)F)c(-c2cc(N3CCOCC3)nc(N3CCOCC3)n2)cn1 | 3.69 µM (active) |
| Cc1ccc(C(N)=O)cc1Nc1nccc(-c2cn(C(C)C)c3cnccc23)n1 | inactive |
| Cc1cc(C(=O)N2CCN(c3cccc(Cl)c3)CC2)n(-c2ccccc2)n1 | 1.65 µM (active) |
| Cc1cnc(-c2cnc(NCCNc3ccc(C#N)cn3)nc2-c2ccc(Cl)cc2Cl)[nH]1 | 0.737 µM (active) |
| CC=CC1=C(C(=O)O)N2C(=O)[C@H](NC(=O)[C@H](N)c3ccc(O)cc3)[C@@H]2SC1 | inactive |
| CN1CCN(Cc2ccc(NC(=O)Nc3ccc(Oc4cc(NC(=O)C5CC5)ncn4)cc3)cc2C(F)(F)F)CC1 | 2.61 µM (active) |
| Cn1c(=O)n(-c2ccc(C(C)(C)C#N)cc2)c2c3cc(-c4cnc5ccccc5c4)ccc3ncc21 | 0.369 µM (active) |
| COC(=O)Nc1nc2ccc(C(=O)c3ccc(F)cc3)cc2[nH]1 | 1.47 µM (active) |
| COCCn1c2c([n+](Cc3cnccn3)c1C)C(=O)c1ccccc1C2=O | 0.0737 µM (active) |
| Nc1ccccc1NC(=O)c1ccc(CNC(=O)OCc2cccnc2)cc1 | 2.4 µM (active) |
| CNC(=O)c1ccccc1Nc1nc(Nc2ccc(N3CCOCC3)cc2OC)ncc1Cl | 0.261 µM (active) |
| CC1(C)OC2=C(C(=O)c3ccccc3C2=O)[C@H](NCc2ccccc2)[C@H]1O | 16.5 µM (active) |
